{"source": "ChEMBL document CHEMBL4513216", "about": "“Probing the Open Global Health Chemical Diversity Library for Multistage-Active Starting Points for Next-Generation Antimalarials” (ACS Infect Dis, 2020)", "note": "The whole screen tested about 69,000 compounds, of which about 8,600 (12%) showed an effect of 50% or more. This excerpt belongs to a sample that is enriched for strong results.", "data": [{"system": "Plasmodium berghei", "assay": "Screen against P. berghei liver stage (PbLuc), transformed with Luciferase, at 10uM", "format": "functional, HepG2", "conditions": "tested at 10 uM", "units": {"INHIBITION": "%"}, "values": [{"compound": "Cc1ncsc1-c1nc(CC2CCN(C)CC2)nn1Cc1ccccc1", "INHIBITION": 47.5}, {"compound": "CCc1oc(C(=O)N(C)Cc2nonc2C)cc1CN(CC)CC", "INHIBITION": 35.7}, {"compound": "CN(Cc1ccco1)Cc1ccccc1CNC(=O)c1ccc[nH]1", "INHIBITION": 30.1}, {"compound": "O=C(Cc1cccs1)N1C[C@@H]2COC[C@]2(COCc2cccnc2)C1", "INHIBITION": 43.9}, {"compound": "COCCC(=O)N1C[C@@H](c2ccccc2F)[C@@]2(CCCC(=O)N2)C1", "INHIBITION": 29.5}, {"compound": "CCn1nc2c(cc1=O)CN(CCOc1ccccc1C#N)CC2", "INHIBITION": 2.4}, {"compound": "Cc1nc(C)c(C(=O)N2CCCC(n3ccnc3C)C2)s1", "note": "(stereo unspecified)", "INHIBITION": 21.7}, {"compound": "CCN(Cc1ccc2c(c1)OCO2)S(=O)(=O)N(C)C", "INHIBITION": -21.9}, {"compound": "c1cnn(CCCO[C@@H]2CN(C3CCOCC3)[C@@H]3CCCO[C@@H]32)c1", "INHIBITION": -40.9}, {"compound": "CCN(Cc1ccccc1)c1ncnc2c(C)nn(CC)c12", "INHIBITION": -1.57}, {"compound": "NCC1CCC(C(NC(=O)CC2CCCC2)c2ccccn2)CC1", "note": "(stereo unspecified)", "INHIBITION": 1.11}, {"compound": "c1ncn(Cc2cnc3n2CCN(Cc2ccsc2)CC3)n1", "INHIBITION": 37}, {"compound": "COc1ccc(F)cc1CSCC(=O)N(C)CCC#N", "INHIBITION": 13.6}, {"compound": "CS(=O)(=O)Nc1ccn(Cc2cccc(Cl)c2)n1", "INHIBITION": 22.6}, {"compound": "CCn1nc(CC(C)C)cc1C(=O)NCC(F)(F)F", "INHIBITION": 15.4}, {"compound": "CC(c1ccc2c(c1)OCO2)n1cc2nc(N(C)C)[nH]cc-2c1=O", "note": "(stereo unspecified)", "INHIBITION": 39.3}, {"compound": "CC(C)c1cc(Br)ccc1NC(=O)NCC(O)CO", "note": "(stereo unspecified)", "INHIBITION": 25.4}, {"compound": "Fc1cccc(N2CCCC3(CN(Cc4nccs4)CCO3)C2)c1", "note": "(stereo unspecified)", "INHIBITION": 88.2}, {"compound": "COc1ccccc1CN1CC[C@]2(C[C@@H](OC)CO2)C1", "INHIBITION": -79.4}, {"compound": "O=C([C@H]1C[C@@H]2CCN(c3cccc(F)c3)C[C@H]2O1)N1CCCC1", "INHIBITION": 89.5}, {"compound": "COCCC(=O)NCc1cccnc1-n1cnc2ccccc21", "INHIBITION": 33.9}, {"compound": "CN1CCOC(CNCc2coc(-c3ccccc3)n2)C1", "note": "(stereo unspecified)", "INHIBITION": 22.5}, {"compound": "CC(C)N(C)Cc1cnc2n1CCN(Cc1ccc(F)cc1)C2", "INHIBITION": 17.4}, {"compound": "OCC1CCCCN1Cc1cc(O)c2cccc(F)c2n1", "note": "(stereo unspecified)", "INHIBITION": 27.6}, {"compound": "CC(NC(=O)c1nc(=O)[nH][nH]1)c1ccc(OCC2CC2)c(F)c1", "note": "(stereo unspecified)", "INHIBITION": 5.53}, {"compound": "O=C(NC1CCN(c2cc(-n3ccnc3)ncn2)CC1)c1ccncc1", "INHIBITION": 69.1}, {"compound": "Cc1ncccc1C(=O)N1CCC2(CCc3ccccc3C(=O)N2)C1", "note": "(stereo unspecified)", "INHIBITION": 13.79}, {"compound": "COc1ccc(C(C)NC(=O)c2nn(C)c(C)c2Br)cc1", "note": "(stereo unspecified)", "INHIBITION": 30.2}, {"compound": "COCCCC(=O)Nc1cccnc1N1CCCCC1", "INHIBITION": 35.1}, {"compound": "O=C(NCc1cccc(F)c1)NCC(O)c1cccc(F)c1", "note": "(stereo unspecified)", "INHIBITION": -21.5}, {"compound": "Cc1noc(C)c1CN1CCCC2(CCN(CC3CCCC3)C2)C1", "note": "(stereo unspecified)", "INHIBITION": 49.4}, {"compound": "Cc1cc(C)c(C(=O)N2CCOC(CCN(C)C)C2)o1", "note": "(stereo unspecified)", "INHIBITION": -5.12}, {"compound": "CC(C)(C)NC(=O)C1(Cc2ccccc2-c2ccncc2)CCOCC1", "INHIBITION": 17.1}, {"compound": "O=C(c1cccc(Cl)c1)N1CC[C@H]2[C@H]1CCN2CC1CCOCC1", "INHIBITION": 30.1}, {"compound": "Cc1ccc(CNC(=O)C2=NOC3(CCCNC3)C2)cc1", "note": "(stereo unspecified)", "INHIBITION": -13.1}, {"compound": "CCOc1cccc(C(=O)N(CCC#N)Cc2ccccn2)c1", "INHIBITION": 51.7}, {"compound": "Cc1nnc(CN(C)C2CCN(CCc3cccs3)C2)n1C", "note": "(stereo unspecified)", "INHIBITION": 21.8}, {"compound": "O=S(=O)(NCC1COc2ccccc2C1)N1CCCC1", "note": "(stereo unspecified)", "INHIBITION": -30}, {"compound": "CCNC(=O)CNCc1c(C(C)C)nn(C)c1N1CCOCC1", "INHIBITION": 11.35}, {"compound": "Cc1csc(N2CCN(Cc3ccccn3)CC2C)n1", "note": "(stereo unspecified)", "INHIBITION": 2.3}, {"compound": "NC(=O)NC(=O)CCSc1ccccc1Cl", "INHIBITION": 55.9}, {"compound": "C/N=C1\\c2cc3cc(OC)ccc3n2CCN1Cc1ccccc1", "INHIBITION": 83}, {"compound": "O=C(CCN1CCC(C(=O)c2cc(F)ccc2F)CC1)NC1CCCC1", "INHIBITION": 36.2}, {"compound": "CNC(=O)c1cccc(Nc2cnn(C)c2)c1", "INHIBITION": 23.6}, {"compound": "CC(c1nc(C2CC2)no1)N(C)Cc1ccc2c(c1)OCCO2", "note": "(stereo unspecified)", "INHIBITION": 12.3}, {"compound": "O=C(c1cnccn1)N1C[C@H]2CC[C@@H](C1)N(C(=O)Cc1ccsc1)C2", "INHIBITION": 28.5}, {"compound": "O=C(Nc1ncnc2c1CCC2)c1cccc(F)c1", "INHIBITION": -44.2}, {"compound": "CN1CCC(CCc2ccnc(NC(=O)c3ccccn3)c2)CC1", "INHIBITION": 67.45}, {"compound": "Cc1ccc(-c2nnc(C(C)N3CCc4cncnc4C3)o2)cc1", "note": "(stereo unspecified)", "INHIBITION": 22.1}, {"compound": "CCOCC(=O)N1CSCC1C(=O)N(C)Cc1ccco1", "note": "(stereo unspecified)", "INHIBITION": 17.5}, {"compound": "COc1cccc(OCCNS(C)(=O)=O)c1", "INHIBITION": -0.614}, {"compound": "Cc1cccc(CN2CC[C@H]3[C@H]2CCN3C(=O)c2cnn(C)c2)n1", "INHIBITION": -0.554}, {"compound": "Cc1cc(C2CCCN2C(=O)NCc2cccc(F)c2)on1", "note": "(stereo unspecified)", "INHIBITION": 23.2}, {"compound": "Cc1nc(C2CCCN2C(=O)c2ccccc2)ncc1C(N)=O", "note": "(stereo unspecified)", "INHIBITION": 40.4}, {"compound": "CN1CCC(c2cccc(Cc3ccccc3)n2)CC1", "INHIBITION": 82.7}, {"compound": "COCCN1CCC(CNC(=O)Nc2ccc(F)c(Cl)c2)C1", "note": "(stereo unspecified)", "INHIBITION": 7.44}, {"compound": "COC(=O)c1cccc(C(=O)N2CCN(c3cccc(C)c3C)CC2)n1", "INHIBITION": 74.2}, {"compound": "Cc1cc(Nc2cnccn2)cc(C2CCCN2)n1", "note": "(stereo unspecified)", "INHIBITION": 21.7}, {"compound": "Cc1nnc([C@]23COC[C@H]2CN(S(=O)(=O)c2cccnc2)C3)o1", "INHIBITION": -2.26}, {"compound": "CCc1ccsc1C(=O)N1CCCN(Cc2cnn(CC)c2)CC1", "INHIBITION": 58.5}, {"compound": "CCc1ccc(C(=O)N2CCCn3nnc(Cn4cccn4)c3C2)cc1", "INHIBITION": 52.3}, {"compound": "CC(NCc1cnc(C2CCC2)s1)c1ccc(-n2cncn2)cc1", "note": "(stereo unspecified)", "INHIBITION": 61.4}, {"compound": "COc1ccc(C(=O)Nc2ccc3c(c2)C(=O)NC3)cc1Br", "INHIBITION": -64.3}, {"compound": "CC(C)n1nc2c(cc1=O)CN(Cc1nc(-c3ccoc3)no1)CC2", "INHIBITION": 77.9}, {"compound": "COCC1CC2(CCN(Cc3ccco3)CC2)CN1C(C)C", "note": "(stereo unspecified)", "INHIBITION": 14.6}, {"compound": "C=C(C)CN1CCC(NC(=O)NCCc2cccc(C(N)=O)c2)CC1", "INHIBITION": 57.3}, {"compound": "COc1ccccc1-n1c(O)cc(C)c(C#N)c1=O", "INHIBITION": 39.1}, {"compound": "CCc1nc(N2CCC3(CCC(=O)N(CCCO)C3)CC2)no1", "INHIBITION": 35.6}, {"compound": "Cn1nnnc1SC1CCCN(c2ccccc2Cl)C1=O", "note": "(stereo unspecified)", "INHIBITION": -40}, {"compound": "O=C(NCc1nnc2ccccn12)N1CCOC(c2cccs2)C1", "note": "(stereo unspecified)", "INHIBITION": 63.5}, {"compound": "CC[C@@H]1N(Cc2ccc(C)o2)CCC[C@]12CCC(=O)N2CCOC", "INHIBITION": 29.3}]}]}
